Measurements from PubChem BioAssay (NCI).
This is part of a sample that, as a whole, favours compounds with a hit. Of some 79,000 tested, about 15% had one in any assay. A number with no mark means an inactive call. Active and inactive are the calls of the source. No stated cut-off is given here; in the data, active means growth inhibition above about 70%; inactive means the rest. Where a SMILES comes first, the peptide text is derived from it. [ ]: non-standard residue; d: D form. Ac5c = NC1(C(=O)O)CCCC1

Legend:
[1] = NCI Yeast Anticancer Drug Screen. Data for the rad50 strain (AID 155);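 further: 0% = growth of vehicle-only cultures of the same strain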; details: S. cerevisiae rad50 strain growth inhibition; at 50.0 µM; stronger effect = higher value
Procedure, shortened: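 Cells are treated with compound, grown, and their growth is then scored against vehicle-only cultures of the same repair-deficient yeast strain.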

[2] = NCI Yeast Anticancer Drug Screen. Data for the mec2-1 strain (AID 157); details: S. cerevisiae mec2-1 strain, at 50.0 µM, stronger effect = higher value
Procedure, shortened: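 Strain: mec2-1 (DNA repair/cell cycle alteration). Compound exposure, then growth measured; inhibition expressed relative to vehicle.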

[3] = NCI Yeast Anticancer Drug Screen. Data for the sgs1 mgt1 strain (AID 161);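 further: 0% = growth of cultures given vehicle only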; details: S. cerevisiae sgs1 mgt1 strain, at 50.0 µM, stronger effect = higher value
Procedure, shortened: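 Inhibition of yeast growth, normalised to vehicle-treated controls, is reported for a strain bearing genetic alterations in DNA damage repair.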

[4] = NCI Yeast Anticancer Drug Screen. Data for the cln2 rad14 strain (AID 165);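 further: 0% = growth equal to vehicle treated cultures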; details: S. cerevisiae cln2 rad14 strain, at 50.0 µM, stronger effect = higher value
Procedure, shortened: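 Compounds are applied to the cln2 rad14 yeast strain, and growth is then compared with that of vehicle-treated cultures to give inhibition.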

[5] = NCI Yeast Anticancer Drug Screen. Data for the bub3 strain (AID 167); details: S. cerevisiae bub3 mutant strain, at 50.0 µM, stronger effect = higher value
Procedure, shortened: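 Part of a panel of yeast mutants defective in DNA damage repair or cell cycle regulation. Each strain is grown with compound, and inhibition is calculated relative to solvent-treated cultures.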

[6] = NCI Yeast Anticancer Drug Screen. Data for the mlh1 rad18 strain (AID 175); details: S. cerevisiae mlh1 rad18 strain growth inhibition; at 50.0 µM; stronger effect = higher value
Procedure, shortened: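 Read-out is yeast growth inhibition, calculated against vehicle-only controls. The compound was applied to a strain engineered with DNA damage repair alterations.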

| Structure (SMILES) | growth inhibition [1] | growth inhibition [2] | growth inhibition [3] | growth inhibition [4] | growth inhibition [5] | growth inhibition [6] |
| --- | --- | --- | --- | --- | --- | --- |
| Cc1ccc(NC(=O)C(C)C)cc1 | -14% | -16.6% | -13.4% | -24.2% | -19.1% | -21.2% |
| Nc1nc(Cl)nc(Nc2ccc(-c3cc4ccc(-c5ncc[nH]5)cc4[nH]3)cc2)n1 | 15.5% | 45.5% | 45.4% | 31.7% | -3.6% | 62.6% |
| Cc1ccc(NC(=S)NC(=O)c2ccccc2)cc1 | 10.9% | 4.95% | 8.7% | -55.7% | 3.3% | 24.4% |
| CCCNC(=S)NN1C2CSC1CS2 | 3.15% | 14.9% | -1.35% | -33.2% | -23.9% | -0.4% |
| C[n+]1cc(Br)c2ccccc2c1 | 4.05% | -6.25% | 3.4% | -13.2% | 1.4% | 3.45% |
| CC(CC(=N)N)NC(=O)C1CCC(N)=N1 (stereo unspecified) | 6% | -41.2% | 2.15% | -1.6% | -14.2% | -9.75% |
| CC(C)CCOC(=O)c1ccccc1Cl | 17.7% | 18.5% | 11.1% | 12.4% | 0.15% | -14.6% |
| Cc1ccc(S(=O)(=O)NNC(=O)Nc2cccc(C(F)(F)F)c2)cc1 | 24.4% | -18% | 18.1% | -2.15% | -0.3% | 54.7% |
| O=C(O)CCSc1nc2ccccc2s1 | 1.2% | -9.85% | 2.75% | 0.3% | -14.2% | 19.1% |
| COC(=O)C1C2CC3C(C2=O)C31 (stereo unspecified) | 6.45% | -4.7% | 4.45% | 21.1% | 20.4% | 6.85% |
| CC(=O)OC1CCC2(C)OC(=O)CC2C1 (stereo unspecified) | 2.2% | 8.55% | 6.9% | -41.9% | 9.6% | 1.4% |
| CCOC(=O)NC(CCl)NC(=O)OCC | -11.7% | -5.6% | -2.05% | -77% | 6.4% | -35.5% |
| C[N+](C)(N)CCC[N+](C)(C)N | 12.4% | 5.2% | -3.3% | -29.4% | -52.6% | -3.4% |
| CC(=O)Nc1ccc(/C=C/C(=O)c2sc(-c3cccnc3)nc2C)cc1 | 33.2% | 11.8% | 3.25% | 17.9% | 17.5% | 29.3% |
| C=CCC1=C(C)C(O)CC1=O (stereo unspecified) | -21.9% | -13.7% | -0.75% | -15.7% | 0.7% | -41.6% |
| NC1(C(=O)NC2(C(=O)O)CCCC2)CCCC1 (H-[Ac5c]-[Ac5c]-OH) | 8.75% | 2.85% | 0.8% | -6.65% | -42.9% | 40.4% |
| O=C1c2ccccc2C(C2N=Nc3ccccc32)c2ccccc21 (stereo unspecified) | 7.1% | 5.15% | 15.6% | 26.1% | 3.8% | 6.2% |
| COc1ccccc1/C=C1\C(=O)N(C(=O)Cc2ccccc2)N=C1C | -4.4% | -8.15% | -54.2% | -10.8% | -3.85% | -25.4% |
| O=C1OC(C(Cl)(Cl)Cl)Nc2ccccc21 (stereo unspecified) | 13.8% | -19.8% | 9.35% | 15.6% | 19.4% | 12.9% |
| Cc1cc(C)c(NC(=O)Nc2cccc(F)c2)c(C)c1 | 20.8% | 11% | 13.2% | 19.2% | 23.4% | 13.3% |
| O=C(O)C1C(Br)C(Br)C1C(=O)O (stereo unspecified) (tested in a mixture with another compound) | 0.25% | -16.6% | -12.2% | -22.2% | -15.3% | -19.3% |

| Structure (SMILES) | growth inhibition [1] | growth inhibition [2] | growth inhibition [3] | growth inhibition [4] | growth inhibition [5] | growth inhibition [6] |
| --- | --- | --- | --- | --- | --- | --- |
| O=C(Nc1cccc(Cl)c1Cl)c1cc(/C=C/c2ccc([N+](=O)[O-])cc2)on1 | -21.2% | 1.15% | -12.8% | 9.1% | -8.25% | -3.85% |
| CCOC(=O)c1cc(C)nc2c1c(=O)n(-c1ccccc1)c(=O)n2CCCCN1CCN(c2ccccc2)CC1 | -1.7% | -13.2% | 4.8% | 3.25% | -21.8% | -29.1% |
| Oc1cccc(NCNC2Nc3ccccc3N2)c1 | 6.5% | 14.7% | -1.4% | -11.1% | 9.7% | 13.6% |
| N#Cc1ccc(OCCCCCOc2ccc(C#N)cc2I)c(I)c1 | -4.5% | -2.05% | -8% | -22.8% | -0.85% | -44.1% |
| CCCC(C)(CC)C(=O)O (stereo unspecified) | 7.45% | -14.8% | 14.4% | -10.3% | 1.95% | 34.8% |
| Clc1cc(Cl)c2ccc3c(Cl)cc(Cl)c4ccc1c2c43 | -18.6% | -33.3% | -10.8% | 7.3% | -30.8% | -20.6% |
| CCCCN(C(=O)CCC)c1ccccc1 | -71.1% | -0.75% | -11.9% | -40% | -11.2% | -10.1% |
| CCCCS/C=C\C(=O)OCC | 18.9% | -22.8% | -8.5% | -44% | 0.15% | -15.4% |
| O=C(NC1=C(Cl)C(=O)c2ccccc2C1=O)C(=O)c1c(O)c2ccccc2oc1=O | 83.5% (active) | 85.8% (active) | 87.8% (active) | 84.2% (active) | 84.6% (active) | 91.3% (active) |
| O=C(/C=C/c1cccs1)c1ccc(Cl)cc1 | -26.6% | -41.3% | -9.45% | -2.8% | 2.2% | -4.35% |
| O=Cc1cccc(OC(=O)Nc2ccccc2)c1 | 39% | 24.8% | 24.5% | -17.5% | 17.1% | 0.95% |
| CCCCCCCCCCCCOc1ccccn1 | -11.2% | -33.6% | -7.65% | -7.45% | -11.6% | -4.55% |
| Cc1nc(N)nc(C)c1N=Nc1cccc(Cl)c1 | 2.05% | 11.6% | 9.35% | -32.8% | 21.6% | 3.85% |
| C/C=C/C=C\C(=O)C1c2cccc(O)c2C(=O)c2c(O)cc(C)cc21 (stereo unspecified) | 40.4% | 20.9% | 12.3% | 29.6% | 37.5% | 34.1% |
| NC(=O)C(=O)C1CCC2=C(Sc3ccccc3N2)C1=O (stereo unspecified) | 39.5% | -5.4% | -6.35% | 30.1% | 34% | 4.5% |
| CCOc1ccccc1NC(=O)/C=C1\NC(=O)CS1 | -8.55% | -14.4% | 27.2% | 11.3% | -5.65% | 40.4% |
| CC(C)C1CCC(C)(C=O)C1 (stereo unspecified) | -19.7% | -0.5% | -14.3% | -7.85% | -5.75% | -26.9% |
| C/C(=N\Nc1ccc([N+](=O)[O-])cc1[N+](=O)[O-])C1(C)CC=CCC1C (stereo unspecified) | -3.9% | -3.35% | 0.4% | 6.05% | -1.7% | -1.45% |
| CCCCCCOC(=O)c1cccc(C)c1 | 7.15% | 4.4% | 5.8% | -35% | 6.85% | 11.2% |
| O=C(O)c1ccccc1/C=N\NC1=NCCCCN1 | -34.2% | -10.3% | -31.4% | 20.2% | -27.6% | -18.4% |
